Screening results deposited in PubChem by several laboratories.
PvdQ inh: P. aeruginosa PvdQ acylase inhibitors, primary screen, biochemical, fluorescence, plate reader and imaging, single point | 340,000 tested, 0.063% active | purified PvdQ acylase | inhibition, % at 10 µM; in the data active = inhibition above about 30%, passing the limit was not always enough
HTR5A inv ag: HTR5A inverse agonists in luminescence cell assay, primary screen, counter-screen for OPRM1-OPRD1 heterodimer inverse agonist project, full-deck HTS. 5-hydroxytryptamine receptor 5A (Homo sapiens), P47898. HTR5A cell line, inverse agonism. inhibition, % at 9.3 µM. 340,000 tested, 0.083% active. AID 504634, 2011; in the data active = inhibition mostly above about 23%, no sharp cut-off; inactive = mostly below about 18%
OPRM1-OPRD1 ag: agonists of OPRM1-OPRD1 heterodimerization, primary screen, cell-based, luminescence | 340,000 tested, 0.3% active | cells | Mu-type opioid receptor (Homo sapiens) + Delta-type opioid receptor (Homo sapiens), … | activation, % at 9.3 µM | AID 504326, 2011; in the data active = activation above about 18%
Target sequence (P35372 whole entry, looked up): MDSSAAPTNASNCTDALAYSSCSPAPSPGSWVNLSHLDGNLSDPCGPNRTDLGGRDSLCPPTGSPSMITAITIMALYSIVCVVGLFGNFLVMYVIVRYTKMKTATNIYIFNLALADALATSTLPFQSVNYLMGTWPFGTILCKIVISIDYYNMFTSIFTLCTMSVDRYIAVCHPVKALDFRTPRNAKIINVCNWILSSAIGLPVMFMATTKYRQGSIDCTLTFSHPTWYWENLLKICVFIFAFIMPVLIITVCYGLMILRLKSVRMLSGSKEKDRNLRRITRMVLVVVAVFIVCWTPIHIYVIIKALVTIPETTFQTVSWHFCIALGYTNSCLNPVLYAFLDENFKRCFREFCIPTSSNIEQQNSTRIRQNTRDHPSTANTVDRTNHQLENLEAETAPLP
Target sequence (P41143 whole entry, looked up): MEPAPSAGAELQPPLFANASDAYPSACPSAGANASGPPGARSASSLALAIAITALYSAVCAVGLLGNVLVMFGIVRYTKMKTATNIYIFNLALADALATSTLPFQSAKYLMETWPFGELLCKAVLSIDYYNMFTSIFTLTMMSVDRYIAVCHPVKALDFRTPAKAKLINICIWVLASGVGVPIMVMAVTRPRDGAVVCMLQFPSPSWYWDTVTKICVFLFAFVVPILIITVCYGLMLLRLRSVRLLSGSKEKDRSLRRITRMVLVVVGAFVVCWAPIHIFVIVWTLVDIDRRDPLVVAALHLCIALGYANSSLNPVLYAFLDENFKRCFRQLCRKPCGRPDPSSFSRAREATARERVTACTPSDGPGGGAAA
HTR5A ag ctr: HTR5A agonists in luminescence cell assay, primary screen, counter-screen for OPRM1-OPRD1 heterodimer agonist project, full-deck HTS; 5-hydroxytryptamine receptor 5A (Homo sapiens), P47898; cell-based; activation, % at 9.3 µM; 340,000 tested, 0.61% active; AID 504692, 2011; in the data active = activation mostly above about 9.5%, no sharp cut-off; inactive = mostly below about 7.6%
CR mimetic SO: reduction of superoxide in aged yeast, primary screen, HTS. S. cerevisiae aged cells, superoxide DHE fluorescence; active compounds read low. superoxide response (% of plate mean), % at 10 µM. 330,000 tested, 0.18% active. AID 2690, 2010;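 active = superoxide response under a set limit, about three screen SD below normal, cut at about 65% in these data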;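 note: yeast aged for seven days with compound at 30 °C before DHE staining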
OPRM1-OPRD1 inv: inverse agonists of MOR-DOR heterodimerization, primary screen, cell-based, luminescence | Mu-type opioid receptor (Homo sapiens) + Delta-type opioid receptor (Homo sapiens), … | cell-based MOR-DOR heterodimer luminescence, inverse agonism | inhibition, % at 9.3 µM | 340,000 tested, 0.21% active | AID 504357, 2011; in the data active = inhibition above about 22%, passing the limit was not always enough
Each line names hits and unclear results; the compound was inactive in the other large screens. Only some compounds are listed: those with a hit (about 1.3% of all), similar ones and a draw of the others.

N#C/C(=C(\O)Cc1ccccc1)c1nc2ccccc2[nH]1	none
Cc1ccc(CNc2ncnc3c2cnn3-c2ccccc2)cc1	none
CCCOc1ccccc1-c1nc2c([nH]1)c(=O)[nH]c(=O)n2C	HTR5A ag ctr 13
Cc1ccc(S(=O)(=O)N(C)c2ccc(C(=O)O)cc2)cc1	none
COc1cccc(C(=O)Nc2ccc(NC(=O)c3cc4ccccc4o3)c(OC)c2)c1	HTR5A ag ctr 13
Cc1nc(N2CCCCC2)c2c(C)c(C(=O)Nc3cccc(C(F)(F)F)c3)sc2n1	HTR5A ag ctr 14
COc1ccc(OCc2cc(C(=O)NC(C)Cc3cnccn3)no2)c(Cl)c1 (stereo unspecified)	none
CC1(C)C(=O)Nc2ccccc2N1C(=O)COC(=O)CNS(=O)(=O)c1ccc(F)c(F)c1F	none
COC(=O)c1cc(/C=C/c2ccccc2)on1	PvdQ inh 54.1
C=CCN(CC=C)Cc1c(O)ccc2c1oc(=O)c1ccccc12	OPRM1-OPRD1 inv 44.8
CC(=O)N1CCN(C(=O)c2ccc(Cl)c(S(=O)(=O)N3CCCC3)c2)CC1	none
COc1ccc(N=C(C)C2=C(O)CSC2=O)cc1	PvdQ inh 44
Cc1ccc(S(=O)(=O)N(C)Cc2ccc(C(=O)NN=C(CC(C)C)CC(C)C)cc2)cc1	none
COc1cccc(NC(=O)CSCC(=O)O)c1	HTR5A ag ctr 14
COc1ccc(-c2nc3ccccc3s2)cc1	PvdQ inh 67.3 (no result: CR mimetic SO)
CC(C)(C)OC(=O)N1CCC2(CC1)Oc1ccc(F)cc1C(=O)C21CC(c2ccccc2)=NO1 (stereo unspecified)	none (no result: CR mimetic SO)
Cc1cc(C(=O)CSc2nc(N)cc(=O)[nH]2)c(C)n1CC1CCCO1 (stereo unspecified)	none
O=C(COc1ccc(S(=O)(=O)N2CCOCC2)cc1)NC1CC1	none
CCOC(=O)C1CCN(C(=O)c2cccc(S(=O)(=O)NCc3ccccc3)c2)CC1	none
CC(=O)C1=C(O)C(=O)N(Cc2cccnc2)C1c1ccccc1 (stereo unspecified)	none
CN(C)c1ccc(NS(=O)(=O)c2ccc(Cl)cc2)cc1	none
Cc1cc(NC(=O)C(C)Sc2nnc(NCc3ccco3)s2)no1 (stereo unspecified)	none
CCOC(=O)/C(=C\c1cccnc1)C(=O)c1cc(C(C)=O)c(Nc2ccccc2)s1	OPRM1-OPRD1 inv 32.7
CC(C)CN(Cc1cc(=O)oc2cc(-c3ccccc3)c(O)cc12)CC(C)C	OPRM1-OPRD1 ag 20, HTR5A ag ctr 17
CCc1ccc(S(=O)(=O)/N=C2\C=CC(=O)c3ccccc32)cc1	none (no result: PvdQ inh, HTR5A inv ag, OPRM1-OPRD1 ag, HTR5A ag ctr, OPRM1-OPRD1 inv)
O=C(CCl)N(c1ccccc1)C1CCCCC1	OPRM1-OPRD1 ag 33, HTR5A ag ctr 42
CCc1cc(=O)oc2cc(C)cc(OCC(=O)NC3CCN(Cc4ccccc4)CC3)c12	none
Cc1ccc(Cn2ccsc2=NC(=O)CCl)cc1	OPRM1-OPRD1 ag 59, HTR5A ag ctr 92
COc1ccccc1N(C(=O)CCl)c1cn(C(C)=O)c2ccccc12	OPRM1-OPRD1 ag 50.5, HTR5A ag ctr 39.0
Cc1cc(C(=O)CSc2nc3ccccc3[nH]2)c(C)n1CC1CCCO1 (stereo unspecified)	HTR5A ag ctr 13
Cc1cccc(CC(=O)Nc2cc(=O)n(C)c(=O)n2C)c1	none
Cc1ccc(Nc2c(-c3ccccn3)nc3cccc(C)n23)cc1	OPRM1-OPRD1 inv 34.1
CC1CN(c2ncnc3c2c(-c2ccccc2)cn3-c2ccc(F)cc2)CC(C)O1 (stereo unspecified)	HTR5A inv ag 77, OPRM1-OPRD1 inv 62
CN1CCN(S(=O)(=O)c2ccc(Br)c3ccccc23)CC1	HTR5A ag ctr 10.9
CCN(CC(=O)Nc1c(F)cccc1F)C(=O)CC1CCCC1	HTR5A ag ctr 10.5
CCc1ccc(S(=O)(=O)/N=C2/C=C(Sc3ncn[nH]3)C(=O)c3ccccc32)cc1	OPRM1-OPRD1 ag 29.7
CC1CCC(NC(=O)c2ccc(NC3=NC4CS(=O)(=O)CC4S3)cc2)CC1 (stereo unspecified)	none
Cc1cc(N2CCOCC2)nc2ccc(NC(=S)N3CCCCC3C)cc12 (stereo unspecified)	HTR5A ag ctr 12.1
Cc1ccc(-n2cc(-c3ccccc3)c3c(N4CCOCC4)ncnc32)cc1	none (no result: CR mimetic SO)
O=S(=O)(Nc1cccc(-c2ccc(N3CCCCCC3)nn2)c1)c1ccc(C(F)(F)F)cc1	HTR5A ag ctr 11
C/C(=N/Nc1ccc([N+](=O)[O-])cc1)c1c[nH]c2ccccc12	HTR5A inv ag 30
CCOc1cccc(NCc2cc3c(C(C)(C)C)nn(-c4ccccc4)c3[nH]c2=O)c1	none
COC(=O)CC1=C(C(=O)OC)C(c2cccs2)C(C#N)=C(N)O1 (stereo unspecified)	none
O=C1OCCN1C(=O)[C@H]1[C@H](c2ccc(F)cc2)C(c2ccc(F)cc2)=NN1c1ccc(Br)cc1	CR mimetic SO 45
CCN(CC)C(=O)[C@H]1C[C@H](CC(=O)NCCCN(C)C)C(=O)N2CCc3c([nH]c4cc(CCC(=O)N(C)C)ccc34)[C@]12C	HTR5A ag ctr 5.0
CN(C)/C=C/c1oc2ccc(O)cc2c1[N+](=O)[O-]	HTR5A inv ag 30, OPRM1-OPRD1 inv 41
COC(=O)CCCn1nc(NC(=O)c2ccco2)cc1C	none
N/C(=N\OC(=O)c1ccc(Cl)c(Cl)c1)c1ccccn1	HTR5A ag ctr 13.5
CCN(CC(=O)NCc1ccc(Cl)cc1)C(=O)Cc1ccc(OC)cc1	none
Cc1nn(C(=O)c2ccco2)c(C)c1Sc1ccccc1	HTR5A ag ctr 11.5
Cc1cccc(C(=O)NC(=S)Nc2ccc(Cc3ccncc3)cc2)c1	HTR5A ag ctr 12.3
CCOC(=O)c1[nH]c(C)c(C(=O)Nc2ccc(C)c(C)c2)c1C	HTR5A ag ctr 13
Cc1cccc(C(=O)O/N=C2\CCCc3ccccc32)c1	HTR5A ag ctr 12.5
CC(=O)N(c1ccccc1)C1CCCC1	none
CCOC(=O)C1=C(CC)OC(N)=C(C#N)C1c1cccs1 (stereo unspecified)	HTR5A ag ctr 11
COc1ccc(CCNC(=O)c2ccc(CS(=O)Cc3ccc(C)cc3)o2)cc1OC (stereo unspecified)	none
O=C(O)CCCCCCCCCCP(=O)(c1ccccc1)c1ccccc1	none
CC(=O)Nc1ccc(C(=O)OCC(=O)c2ccc(S(=O)(=O)N3CCCCC3)cc2)cc1	none
Cc1ccc(-c2cc3nc(-c4ccccc4)cc(N4CCC5(CC4)OCCO5)n3n2)cc1	none
CC(Oc1cccnc1[N+](=O)[O-])C(=O)N1CCc2ccccc21 (stereo unspecified)	none
